Source: the supplement of paper PMC6555819

Tests used:
Assay in all cases: PBM binding z-score (relative to random genomic background probes); higher = stronger binding; sequences stand for … in GC…GCGATTGACAGCGTAGAATGAAGG
[1] = tested on: RARb homodimer (NR concentration 270 nM)
Procedure, shortened: (§1)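 Binding buffer was PBS pH 7.4 with 2% milk, 0.02% Triton X-100, 1 mM DTT, 0.2 mg/mL BSA and 0.4 mg/ml salmon testes DNA. In it, ligand-free nuclear receptor dimers were incubated 1 h on custom Agilent 4×180K protein-binding microarrays carrying double-stranded probes. Antibodies against each partner (one per run) detected binding, and z-scores were calculated against random background probes after regression normalization of scanned fluorescence.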

[2] = tested on: RARg:RXRa (NR concentration 270 nM, RXRa partner concentration 90 nM)
Procedure, shortened: as §1

[3] = tested on: RARg homodimer (NR concentration 270 nM)
Procedure, shortened: as §1

[4] = tested on: RXRa DBDmut IVT, anti-RXR (DBD mutation: RXRa K156A/R161A, NR concentration 90 nM)
Procedure, shortened: as §1

[5] = tested on: RXRa homodimer (NR concentration 180 nM)
Procedure, shortened: as §1

[6] = tested on: THRa:RXRa (NR concentration 90 nM, RXRa partner concentration 90 nM)
Procedure, shortened: as §1

[7] = tested on: THRa homodimer (NR concentration 90 nM)
Procedure, shortened: as §1

[8] = tested on: VDR homodimer (NR concentration 270 nM)
Procedure, shortened: as §1

Sequence	PBM binding z-score [1]	PBM binding z-score [2]	PBM binding z-score [3]	PBM binding z-score [4]	PBM binding z-score [5]	PBM binding z-score [6]	PBM binding z-score [7]	PBM binding z-score [8]
TCAGACAGGTGAAGGTAACTGAGGTACGCAGTCG	0.685	0.664	0.586	1.05	1.18	1.31	0.494	-0.194
AGGCAAAGTTCACTAGGTAACGTAAGATTCAGCT	3.64	4.78	5.51	4.22	3.75	2.15	0.37	4.15
ATCTCTAGGTAAGACTCAGTACAGTGAAGAACGC	0.3	0.259	0.586	0.238	0.176	0.369	0.766	0.66
TCGAGTAGGTTAGTCGGGGCATTGAGCCAACATA	0.349	-0.11	0.0255	0.159	-0.18	1	-0.457	-0.0737
CCGACTGGGGCAAAAGTTACCATACTCAGTACGA	0.168	0.333	0.253	0.584	0.278	-0.144	-0.251	-0.248
TCTATTAGTTGAAGAGCAACCGACGAGTCCGTTT	-0.385	-0.11	-0.0161	1.36	0.301	-0.14	-0.463	1.23
ATCGAAAGGTCGACAAGGTGAGTATACACCGTTT	3.01	4.25	3.99	0.788	4.36	3.65	0.513	0.835
